# Data reported in PubChem BioAssay.
# “And” between values parts separate entries of the source, which are not always exact repeats. Equal values may be shown once. Records with an inconclusive call do not appear. For some assays here: Entries with a potency or affinity are not part of this list. The source made the active and inactive calls. Cut-off read from the data, not from the text of the source, unless noted: active = inhibition above about 80%; inactive = the rest.
# Assays:
# [1] = viability loss in pontine glioma line – cell-based, SU-DIPG-XIII, MIPE5.0, CellTiter-Glo, qHTS, dose response (AID 1347064; cut-off not given, nearly all actives have AC50 up to about 23 µM); conditions: CellTiter-Glo ATP luminescence
# [2] = compounds altering HSF1 focus formation in cells – imaging, Selleck Cancer Library (AID 1347162; in the data active = plate-normalised HSF1 focus index below about 0.46); conditions: human cells, HSF1 nuclear foci imaging, at 10 µM; SSMD: measured here: HSF1 foci SSMD mean; cell count: measured here: cell number; plate-normalised HSF1 focus index: stronger effect = lower value
# [3] = growth inhibition, single agents and combos, LFS_MB_1R, cell-based, cisplatin or BGB combos, synergistic combos for chromothripsis tumors (AID 1671452); conditions: LFS_MB_1R medulloblastoma cells, stronger effect = higher value;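 note: cells exposed for 96 hours before readout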
# [4] = growth inhibition, single agents and combos, CRL2098, cell-based, BGB or cisplatin IC20 combos, synergistic combos for chromothripsis tumors (AID 1671454); conditions: CRL2098 osteosarcoma cells, drug combinations, stronger effect = higher value;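 note: cells exposed for 96 h before readout; 0% = vehicle DMSO and 100% = killing by high DMSO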
# [5] = growth inhibition, single agents and combos, HD-MB03, cell-based, BGB or cisplatin IC20 combos, synergistic combos for chromothripsis tumors (AID 1671455; in the data active = inhibition above about 83%;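 note: 0% = vehicle DMSO and 100% = high DMSO as cytotoxic control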); conditions: HD-MB03 medulloblastoma cells, stronger effect = higher value
# [6] = growth inhibition, single agents and combos, UWB1.289, cell-based, BGB or cisplatin combos, synergistic combos for chromothripsis tumors (AID 1671456); conditions: UWB1.289 ovarian carcinoma cells, stronger effect = higher value;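 note: cells exposed to compound for four days; 0% = vehicle DMSO and 100% = killing by high DMSO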
# [7] = growth inhibition, single agents and combos, LFS_MB_2R, cell-based, cisplatin combos, synergistic combos for chromothripsis tumors (AID 1671457); conditions: LFS_MB_2R medulloblastoma cells, stronger effect = higher value;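 note: cells exposed to compound for four days before readout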
# [8] = growth inhibition, MDA-MB-436, cell-based, BGB or cisplatin combos, synergistic combos for chromothripsis tumors (AID 1671458; call rule not given here;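 note: cells exposed for 96 hours; 0% = vehicle DMSO and 100% = killing by high DMSO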); conditions: MDA-MB-436 breast carcinoma growth inhibition, drug combinations, stronger effect = higher value
# [9] = UWB1.289_BRCA1 ovarian cancer growth, cell-based, BGB or cisplatin combinations (AID 1671459); conditions: UWB1.289 BRCA1 ovarian carcinoma, drug combinations, stronger effect = higher value
# [10] = drug combination toxicity in non-malignant astrocytes – cell-based, BGB or cisplatin IC20 combos, cytotoxicity control for chromothriptic childhood tumor combination screen (AID 1671460); conditions: Human astrocytes, viability inhibition, drug combinations, at 0.5 µM, stronger effect = higher value;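 note: cells exposed to compounds for 96 hours before viability readout; 0% = vehicle and 100% = killing control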
# [11] = BT084 cell growth, single and combined drugs, ICGC_MB145, cisplatin and BGB IC40 combos (AID 1671461); conditions: BT084 medulloblastoma cells, drug combinations, stronger effect = higher value;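 note: cells exposed to drugs for 96 hours; 0% = vehicle DMSO and 100% = high DMSO full killing control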
# [12] = RCMB18 cell growth, single agent and combined, cisplatin and BGB IC40 combos (AID 1671462); conditions: RCMB18 medulloblastoma cells, stronger effect = higher value;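 note: cells exposed to compound for four days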
# [13] = CRL1545 cell growth, single agent and combined, cisplatin and BGB IC20 combos (AID 1671464); conditions: CRL1545 osteosarcoma cells, stronger effect = higher value;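 note: cells exposed to compound for 96 hours before readout; 0% = vehicle DMSO and 100% = high DMSO killing control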
# [14] = rescue of PC12 cells from polyQ htt toxicity – LDH release (AID 1610); conditions: PC12 mutant huntingtin toxicity, final LDH at 4 uM, stronger effect = lower value
# [15] = target: Calcium-dependent protein kinase 1 (Plasmodium falciparum (isolate 3D7)) (UniProt P62344); assay: PfCDPK1 kinase inhibitors, biochemical, TCAMS library (AID 1159585; cut-off not given, nearly all actives have IC50 up to about 0.98 µM;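 note: inhibitors leave more ATP so luminescence rises with inhibition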); conditions: recombinant PfCDPK1, Kinase-Glo ATP depletion luminescence
# [16] = target: Plasmodium falciparum protein kinase 6 (PK6, PF3D7_1337100) (UniProt Q8IDW1); assay: PfPK6 kinase inhibitors, biochemical, TCAMS library (AID 1159586; call rule not given here); conditions: recombinant PfPK6, Kinase-Glo ATP depletion luminescence
# [17] = target: Protein kinase 7 (PK7), Plasmodium falciparum 3D7 (PF3D7_0213400) (UniProt Q7YTF7); assay: inhibition of Plasmodium PK7 catalytic activity – biochemical, TCAMS antimalarial set, Kinase-Glo luminescence (AID 1159587; call rule not given here); conditions: recombinant PfPK7, Kinase-Glo ATP depletion luminescence
# [18] = target: Calcium-dependent protein kinase 4 (Plasmodium falciparum (isolate 3D7)) (UniProt Q8IBS5); assay: PfCDPK4 kinase inhibitors, biochemical, TCAMS library (AID 1159588; cut-off not given, nearly all actives have IC50 up to about 0.91 µM); conditions: recombinant PfCDPK4, Kinase-Glo ATP depletion luminescence
# [19] = viability loss in pontine glioma line – cell-based, SU-DIPG-XXV, MIPE5.0, CellTiter-Glo, qHTS, dose response (AID 1347065; cut-off not given, nearly all actives have AC50 up to about 26 µM;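 note: cells exposed to compound for 48 hours before ATP readout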); conditions: CellTiter-Glo ATP luminescence
# [20] = chitosan synthesis blockers in C. neoformans – flow cytometry, Cibacron Brilliant Red staining (AID 1347148; call rule not given here;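 note: compound exposure lasted three days at 37 degrees C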); conditions: Cryptococcus neoformans chitosan, stronger effect = lower value; at 10 µM unless noted
# [21] = measured here: combination with BGB IC40, at 0.05 µM
# [22] = measured here: combination with cisplatin, at 0.5 µM
# [23] = measured here: combination with cisplatin, at 5 µM
# [24] = measured here: combination with BGB at IC20, at 0.5 µM
# [25] = measured here: combination with cisplatin at IC20, at 0.5 µM
# [26] = measured here: combo with BGB at IC20, at 0.5 µM
# [27] = measured here: combo with cisplatin at IC20, at 0.5 µM
# [28] = measured here: inhibition with BGB combination, at 0.05 µM
# [29] = measured here: inhibition with cisplatin combination, at 0.05 µM
# [30] = measured here: BGB combination, at 0.5 µM
# [31] = measured here: BGB combination, at 5 µM
# [32] = measured here: cisplatin combination, at 0.5 µM
# [33] = measured here: cisplatin combination, at 5 µM
# [34] = BGB combination, concentration series, at 5 µM
# [35] = cisplatin combination, concentration series, at 5 µM
# [36] = measured here: combo with BGB IC20
# [37] = measured here: combo with cisplatin IC20
# [38] = cisplatin combination, at 0.5 µM
# [39] = measured here: BGB IC40 combination 0.05 uM, at 0.05 µM
# [40] = measured here: BGB IC40 combination, at 0.05 µM
# [41] = measured here: with BGB IC20 combination, at 0.5 µM
# [42] = measured here: with cisplatin IC20 combination, at 0.5 µM
# Calcium-dependent protein kinase 1 (Plasmodium falciparum (isolate 3D7)), sequence (P62344 whole entry, looked up): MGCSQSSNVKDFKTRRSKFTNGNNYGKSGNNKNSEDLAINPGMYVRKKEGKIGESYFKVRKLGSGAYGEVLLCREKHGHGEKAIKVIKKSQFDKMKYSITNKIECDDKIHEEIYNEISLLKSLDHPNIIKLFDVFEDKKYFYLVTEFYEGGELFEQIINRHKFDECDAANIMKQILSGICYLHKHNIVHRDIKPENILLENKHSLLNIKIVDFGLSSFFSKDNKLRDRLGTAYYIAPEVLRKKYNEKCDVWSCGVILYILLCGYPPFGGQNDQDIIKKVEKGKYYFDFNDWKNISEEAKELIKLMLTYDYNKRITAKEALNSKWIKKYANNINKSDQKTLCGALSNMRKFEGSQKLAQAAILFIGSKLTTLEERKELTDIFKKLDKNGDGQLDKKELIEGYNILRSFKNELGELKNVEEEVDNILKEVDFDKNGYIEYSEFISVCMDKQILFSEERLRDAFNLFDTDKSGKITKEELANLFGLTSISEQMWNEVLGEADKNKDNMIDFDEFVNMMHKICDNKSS
# Calcium-dependent protein kinase 4 (Plasmodium falciparum (isolate 3D7)), sequence (Q8IBS5 whole entry, looked up): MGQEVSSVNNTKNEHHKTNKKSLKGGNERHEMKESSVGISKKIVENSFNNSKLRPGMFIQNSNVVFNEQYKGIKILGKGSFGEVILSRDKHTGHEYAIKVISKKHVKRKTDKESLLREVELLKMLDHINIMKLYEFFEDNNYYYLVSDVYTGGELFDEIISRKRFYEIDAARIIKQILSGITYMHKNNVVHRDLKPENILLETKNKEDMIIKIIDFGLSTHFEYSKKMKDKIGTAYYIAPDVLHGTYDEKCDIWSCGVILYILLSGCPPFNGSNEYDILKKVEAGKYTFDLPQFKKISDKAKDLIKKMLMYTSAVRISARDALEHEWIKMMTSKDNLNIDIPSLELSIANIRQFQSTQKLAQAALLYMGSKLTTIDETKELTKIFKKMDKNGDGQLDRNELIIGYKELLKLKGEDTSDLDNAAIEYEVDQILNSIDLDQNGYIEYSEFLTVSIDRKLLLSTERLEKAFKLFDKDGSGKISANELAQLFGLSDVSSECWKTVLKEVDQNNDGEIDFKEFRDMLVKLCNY
# Plasmodium falciparum protein kinase 6 (PK6, PF3D7_1337100), sequence (Q8IDW1 1-305): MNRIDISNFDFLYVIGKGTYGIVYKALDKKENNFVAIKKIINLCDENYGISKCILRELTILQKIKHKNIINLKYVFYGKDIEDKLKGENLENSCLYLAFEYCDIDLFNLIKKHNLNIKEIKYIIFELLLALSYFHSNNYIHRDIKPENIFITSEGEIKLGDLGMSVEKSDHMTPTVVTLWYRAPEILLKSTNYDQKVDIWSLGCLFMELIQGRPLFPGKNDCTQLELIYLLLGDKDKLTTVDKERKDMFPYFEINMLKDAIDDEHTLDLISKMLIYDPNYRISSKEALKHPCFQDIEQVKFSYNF
# Protein kinase 7 (PK7), Plasmodium falciparum 3D7 (PF3D7_0213400), sequence (Q7YTF7 1-343): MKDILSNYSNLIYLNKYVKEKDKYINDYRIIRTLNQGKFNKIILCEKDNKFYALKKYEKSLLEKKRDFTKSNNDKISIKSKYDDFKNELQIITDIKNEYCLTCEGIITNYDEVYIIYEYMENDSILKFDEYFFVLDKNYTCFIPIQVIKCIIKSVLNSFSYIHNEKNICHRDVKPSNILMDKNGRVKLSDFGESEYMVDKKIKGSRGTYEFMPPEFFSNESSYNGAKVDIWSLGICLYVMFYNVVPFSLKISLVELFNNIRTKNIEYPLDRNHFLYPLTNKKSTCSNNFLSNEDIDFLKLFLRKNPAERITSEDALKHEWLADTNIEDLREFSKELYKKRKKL
structure (smiles),measurement,setting,value
O=P1(N(CCCl)CCCl)NCCCO1 (stereo not given),outcome,[1],inactive
same,SSMD,[2],1.32
same,cell count,[2],7410
same,plate-normalised HSF1 focus index,[2],1.05 (inactive)
same,inhibition,[3]; at 0.5 µM,-27.2% (inactive) and -18.7% (inactive)
same,inhibition,[3]; [21],-28.1% and -17.9%
same,inhibition,[3]; [22],-62% and -22.2%
same,inhibition,[3]; [23],-58.8% and -8.04%
same,inhibition,[4]; at 0.5 µM,-64.7% (inactive) and -26.3% (inactive)
same,inhibition,[4]; [24],-52.1% and -36.9%
same,inhibition,[4]; [25],-105% and -14.6%
same,inhibition,[5]; at 0.5 µM,-15.6% (inactive) and -8.72% (inactive)
same,inhibition,[5]; [26],-13.1% and -5.67%
same,inhibition,[5]; [27],-23.9% and -12.6%
same,inhibition,[6]; at 0.5 µM,-11% (inactive) and -0.72% (inactive)
same,inhibition,[6]; [28],0.467% and -11.6%
same,inhibition,[6]; [29],-17.5% and -3.57%
same,inhibition,[7]; at 0.5 µM,-8.87% (inactive) and -10.9% (inactive)
same,inhibition,[7]; [22],-12.2% and -3.73%
same,inhibition,[7]; [23],-12% and -15.2%
same,inhibition,[8]; at 0.5 µM,-6.84% (inactive) and -18.8% (inactive)
same,inhibition,[8]; [30],-4.29% and -16.7%
same,inhibition,[8]; [31],-11.8% and -7.83%
same,inhibition,[8]; [32],-1.92% and -34.6%
same,inhibition,[8]; [33],-42.1% and -18.1%
same,inhibition,[9]; [34],-8.88% and 6.63%
same,inhibition,[9]; at 0.5 µM,-10.4% (inactive) and -3.19% (inactive)
same,inhibition,[9]; [35],-43.5% and 10.9%
same,inhibition,[10],1.59% (inactive) and 8.63% (inactive)
same,inhibition,[10]; [36],0.13% and 3.09%
same,inhibition,[10]; [37],6.54% and 14.4%
same,inhibition,[11]; at 0.5 µM,-9.95% (inactive) and -11.7% (inactive)
same,inhibition,[11]; [38],-36.8% and -12%
same,inhibition,"[11]; cisplatin combination, at 5 µM",-1.57% and -57.3%
same,inhibition,[11]; [39],-19.2% and 1.38%
same,inhibition,"[11]; single agent, at 5 µM",-9.56% and -21.4%
same,inhibition,[12]; at 0.5 µM,-4.96% (inactive) and -6.79% (inactive)
same,inhibition,"[12]; cisplatin combo, at 5 µM",-39% and 8.55%
same,inhibition,[12]; [40],-12.6% and 10%
same,inhibition,[12]; [22],-20.8% and 7.02%
same,inhibition,"[12]; single agent, at 5 µM",-6.86% and -4.77%
same,inhibition,[13]; at 0.5 µM,-20.8% (inactive) and -21.4% (inactive)
same,inhibition,[13]; [41],-33.7% and 3.63%
same,inhibition,[13]; [42],-16.2% and -34%
same,inhibition,"[13]; single agent, at 0.05 µM",-25% and -2.49%
same,inhibition,"[13]; single agent, at 5 µM",10.9% and -41%
C[C@@H]1C[C@@H]([C@H](O)CC2CC(=O)NC(=O)C2)C(=O)[C@@H](C)C1,normalised LDH release,[14],0.469
same,outcome,[15],inactive
same,outcome,[16],inactive
same,outcome,[17],inactive
same,outcome,[18],inactive
same,AC50,[19],372 nM (active)
same,fold fluorescence,[20],9.32 [at 177.7 µM] (inactive)
O=C(O)CCCc1ccc(N(CCCl)CCCl)cc1,inhibition,[3]; at 0.5 µM,1.38% (inactive)
same,inhibition,[3]; [21],-18.1%
same,inhibition,[3]; [22],34.7%
same,inhibition,[3]; [23],17.9%
same,inhibition,[4]; at 0.5 µM,-43.4% (inactive)
same,inhibition,[4]; [24],-73.2%
same,inhibition,[4]; [25],-65.8%
same,inhibition,[5]; at 0.5 µM,-3.23% (inactive)
same,inhibition,[5]; [26],-9.02%
same,inhibition,[5]; [27],0.904%
same,inhibition,[6]; at 0.5 µM,-7.41% (inactive)
same,inhibition,[6]; [28],-22.1%
same,inhibition,[6]; [29],-7.19%
same,inhibition,[7]; at 0.5 µM,-24.2% (inactive)
same,inhibition,[7]; [22],-24.7%
same,inhibition,[7]; [23],-25.9%
same,inhibition,[8]; at 0.5 µM,-23.5% (inactive)
same,inhibition,[8]; [30],-17.2%
same,inhibition,[8]; [31],-7.5%
same,inhibition,[8]; [32],-37.9%
same,inhibition,[8]; [33],-2.83%
same,inhibition,[9]; [34],-9.82%
same,inhibition,[9]; at 0.5 µM,-20.2% (inactive)
same,inhibition,[9]; [35],4.66%
same,inhibition,[10],-13.8% (inactive)
same,inhibition,[10]; [36],-14.7%
same,inhibition,[10]; [37],-9.75%
same,inhibition,[11]; at 0.5 µM,-18.3% (inactive)
same,inhibition,[11]; [38],-2.56%
same,inhibition,"[11]; cisplatin combination, at 5 µM",-9.03%
same,inhibition,[11]; [39],37.2%
same,inhibition,"[11]; single agent, at 5 µM",-26.4%
same,inhibition,[12]; at 0.5 µM,-21.5% (inactive)
same,inhibition,"[12]; cisplatin combo, at 5 µM",-8.27%
same,inhibition,[12]; [40],-18.3%
same,inhibition,[12]; [22],-40%
same,inhibition,"[12]; single agent, at 5 µM",-21%
same,inhibition,[13]; at 0.5 µM,-17.8% (inactive)
same,inhibition,[13]; [41],-15.9%
same,inhibition,[13]; [42],-18.8%
same,inhibition,"[13]; single agent, at 0.05 µM",15.9%
same,inhibition,"[13]; single agent, at 5 µM",10.1%
